High-throughput results from PubChem.
ARNT-TACC3 inh: disrupts binding between human ARNT and TACC3 | inhibition, % at 9.99 µM | AlphaScreen His-ARNT PAS-B/GST-TACC3 binding, luminescence; TACC3 fragment carries E629A point mutation | Q9Y6A5 | hit rate 0.66% among 390,000;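 active = mean inhibition of replicates at least 50% and at least half of replicates each reaching 50%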;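 also: 0% = complete ARNT plus TACC3 wells and 100% = ARNT alone without TACC3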
ERp5 inh: ERp5 (human) disulfide isomerase inhibition; Q15084; ERp5 insulin aggregation, absorbance 650 nm, 90 min; inhibition, % at 9.99 µM; hit rate 0.05% among 350,000;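 active = mean replicate inhibition above about 25%, with every replicate also reaching it, limit read from the data, passing the limit was not always enough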
PglD inh: blocks C. jejuni PglD acetyltransferase activity; purified PglD enzyme, DTNB colorimetric CoA detection; inhibition, % at 12.5 µM; hit rate 0.098% among 360,000; in the data active = inhibition above about 16%, passing the limit was not always enough
ALR inh: human ALR oxidase inhibition via reduced H2O2; P55789; purified ALR, DTT oxidation, H2O2 HRP-luminol luminescence; inhibition, % (concentration not given with the values); hit rate 3.8% among 290,000;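 active = mean replicate inhibition above about 79%, with every replicate also reaching it, limit read from the data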
CendR NRP1 mod: NRP-1/CendR interaction modulation | AID 602438 | inhibition, % at 25 µM | O14786 | FAM-RPARPAR peptide binding to NRP-1, fluorescence polarization | hit rate 0.85% among 360,000;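 active = inhibition or corrected inhibition above about 18%, plus a signal ratio from 0.5 to 1.5, limit read from the data, passing the limit was not always enough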
PDI turbidity: PDI (human) enzyme inhibition; PDI insulin aggregation turbidity, A650, 90 min; inhibition, % at 10 µM; hit rate 0.052% among 350,000;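 active = mean inhibition across replicates of 30% or more, whatever share of single replicates reach that level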
Starred values were filed as active, the others as inactive; / = no result given. This excerpt belongs to a sample that is enriched for hits.

SMILES	ARNT-TACC3 inh	ERp5 inh	PglD inh	ALR inh	CendR NRP1 mod	PDI turbidity
Cc1ccccc1Nc1ccc2nonc2c1[N+](=O)[O-]	-13.6	-1.6	-4.9	-18.7	-3.2	6.0
COc1ccccc1-c1cc(-c2ccc(O)cc2)nc(N)c1C#N	/	-2.4	/	96.1*	-7.7	-11.7
CC(=O)OCCNc1cc(SCc2ccco2)c2nonc2c1[N+](=O)[O-]	9.8	/	-12.8	/	26.9*	16.0
O=C(C[C@@H]1C=C[C@@H](NC(=O)Cc2ccccn2)[C@H](CO)O1)NCCc1ccccc1	-2.9	/	-0.8	/	/	/
CC(=O)Nc1ccc(OCC(O)CN2CCN(c3ccc(F)cc3)CC2)cc1 (centres undefined)	/	-0.5	1.4	98.0*	-7.2	-9.7
Cc1ccc(CN2CC(=O)N3[C@H](CO)[C@H](c4ccc(Br)cc4)[C@@H]3C2)cc1	/	-13.6	/	/	/	/
CCOC(=O)N1CCN(C(=O)c2ccc3c(c2)N(Cc2ccc(F)cc2)CCS3)CC1	-0.6	-6.3	1.2	97.6*	3.7	/
C[C@@H]1CCCCO[C@@H](CN(C)S(=O)(=O)c2ccc(F)cc2)[C@H](C)CN([C@@H](C)CO)C(=O)c2cc(NC(=O)c3ccccc3)ccc2O1	-4.1	0.1	-3.9	/	/	/
O=C(C[C@@H]1C[C@H]2c3cc(NC(=O)CC4CC4)ccc3O[C@H]2[C@H](CO)O1)NCC(F)(F)F	3.4	2.5	-2.3	/	/	/
COc1cc(/C=N/N(C)c2ccccc2)cc(Cl)c1O	19.9	/	2.6	98.9*	5.9	-2.4
NC(=O)c1cc2cc(Cl)ccc2oc1=Nc1cccc(C(F)(F)F)c1	-3.8	3.3	-5.7	90.8*	-5.5	3.5
Cc1cccc(Oc2ccccc2N)c1	-3.5	-5.1	/	-0.4	14.1	-5.5
COc1ccc(Nc2cc(C)nc(NCc3ccccc3)n2)cc1	6.1	1.5	5.6	75.0*	1.1	-5.5
O=c1[nH][nH]cc1C=Nc1ccc(Cl)cc1Cl	-3.1	5.0	/	53.3	-4.4	-3.8
Cc1cc(=O)[nH]c(SCC(=O)Nc2cccc(C(F)(F)F)c2)n1	-3.0	/	3.5	-14.9	5.2	2.8
O=C(Nc1nnc(C2CC2)s1)c1cccs1	-5.6	2.9	-3.1	-0.2	25.1*	-1.7
COCC(=O)N1CC(=O)N2[C@H](CO)[C@H](c3ccc(C#CCc4ccccc4)cc3)[C@@H]2C1	/	-4.4	/	/	/	/
C[C@@H]1CN([C@@H](C)CO)C(=O)c2cc(NC(=O)NC3CCCCC3)ccc2O[C@@H](C)CCCCO[C@@H]1CN(C)S(=O)(=O)c1cccs1	11.0	/	-2.9	/	/	/
COc1cc(/C=N/N=C2/NC(=O)C(c3ccccc3)S2)ccc1O (centres undefined)	2.6	/	2.3	98.6*	-5.5	-5.7
CN(C)c1ccc(NC(=O)CC(NCc2ccccn2)C(=O)O)cc1 (centres undefined)	76.9*	/	-1.9	99.9*	1.7	-2.0
O=C1N/C(=N\S(=O)(=O)Cc2ccccc2)S/C1=C/c1cc([N+](=O)[O-])ccc1O	-6.8	1.0	/	96.7*	-209.7	4.6
CCCC#Cc1ccc2c(c1)O[C@@H](CN(C)C(=O)CN(C)C)[C@@H](C)CN([C@@H](C)CO)S2(=O)=O	5.1	2.7	7.9	/	/	/
S=C(N/N=C/c1ccccc1)N1CCOCC1	46.5*	/	2.7	-8.7	-13.7	8.2
CO[C@H]1CN(C)C(=O)c2ccc(NC(=O)NC(C)C)cc2OC[C@@H](C)N(Cc2ccccn2)C[C@@H]1C	4.6	-2.4	1.8	/	/	/
COC(=O)c1cccc(NC(=S)NCc2ccc(F)cc2)c1	-1.2	-0.7	/	-1.2	46.0*	6.6
SMILES	ARNT-TACC3 inh	ERp5 inh	PglD inh	ALR inh	CendR NRP1 mod	PDI turbidity
CCN1CCSc2ccc(C(=O)NCc3ccccc3Br)cc21	0.5	2.4	-2.6	6.1	-3.0	/
O=C(C[C@H]1C=C[C@H](NC(=O)C2CCC2)[C@@H](CO)O1)Nc1nccs1	9.1	5.7	-6.0	/	/	/
NC(=O)Nc1ccc(Oc2c(F)c(F)c(F)c(F)c2F)cc1	-0.2	/	0.0	-15.9	39.7*	4.9
CNC[C@@H]1OCCCC[C@H](C)Oc2ccc(NS(=O)(=O)c3c(C)noc3C)cc2C(=O)N([C@@H](C)CO)C[C@H]1C	-14.8	/	-2.5	/	/	/
COc1ccc(NC2CCCN(C(=O)c3ccc(C(C)=O)cc3)C2)cc1 (centres undefined)	1.9	2.8	-0.4	98.0*	6.4	4.7
O=C(CN1CCCN(S(=O)(=O)c2ccc(Br)s2)CC1)Nc1ccc(Cl)cc1	/	/	1.4	91.1*	-3.1	-1.2
C[C@@H]1CN([C@@H](C)CO)C(=O)c2c(c3ccccc3n2C)-c2ccccc2CO[C@@H]1CN(C)C(=O)c1ccccc1	-2.4	-2.6	0.8	/	/	/
CC(=O)/C(=N/Nc1ccccc1)N1CCOCC1	-1.7	/	0.8	99.0*	7.0	1.2
Cc1ccc2cc(C(c3nnnn3C3CCCC3)N(Cc3ccco3)Cc3cccs3)c(=O)[nH]c2c1 (centres undefined)	-6.4	/	5.4	-33.5	-15.3	-1.8
O=C(NCc1ccccc1)c1cccc(NC(=O)c2ccccc2)c1	13.4	-1.3	1.9	/	-13.0	8.3
C[C@@H]1CCCCO[C@H](CN(C)S(=O)(=O)c2ccc(F)cc2)[C@H](C)CN([C@@H](C)CO)C(=O)c2cc(NS(=O)(=O)c3ccc(F)cc3)ccc2O1	15.8	/	1.6	/	/	/
COc1cc(/C=N/NC(=O)c2cc(C3CC3)[nH]n2)ccc1O	4.8	5.4	4.8	99.0*	-1.9	6.0
COc1ccc(NC(=O)CN2CCN(c3nc(-c4cccc(OC)c4)cs3)CC2)cc1	34.8	/	2.2	98.9*	-4.0	-9.9
O=C(C1CCN(S(=O)(=O)c2cccs2)CC1)N1CCN(c2ccccc2)CC1	2.9	/	-1.8	84.2*	2.5	-3.6
O=C(Nc1ccc(F)cc1)N1CCCCN2[C@H](CO)[C@@H](c3ccc(C4=CCCCC4)cc3)[C@H]2C1	0.2	-0.9	-1.2	/	/	/
Cc1ccc(S(=O)(=O)N/N=C/c2ccccc2O)cc1[N+](=O)[O-]	-5.7	-1.4	/	95.5*	5.9	-1.0
COc1ccc(Oc2c(C)nc(SCC(=O)c3ccc(Cl)cc3)[nH]c2=O)cc1	-4.5	3.8	0.7	88.4*	1.7	-5.5
Cc1ccc(SC(=O)COc2ccccc2C)cc1	-6.5	/	3.7	98.8*	-2.3	2.4
COc1cccc(-c2nc(CS(=O)(=O)CC(=O)N3CCc4ccccc4C3)c(C)o2)c1	-0.8	-5.0	-2.4	32.8	-4.2	/
O=C(N[C@H]1CC[C@H](CCn2cc(C3CC3)nn2)O[C@@H]1CO)c1cccnc1	-23.1	-2.2	-0.9	/	/	/
Cc1ccc(Nc2ccc(N)cc2S(=O)(=O)O)cc1	2.3	-1.1	1.2	99.6*	-5.5	0.3
COc1cc(OC)c2ccc(=O)oc2c1C(CCN1CCCC1)c1ccc(N(C)C)cc1 (centres undefined)	14.6	/	-3.5	98.3*	13.6	3.0
CC12CNCC(C)(CN(C(c3ccccc3)c3ccccc3)C1)C2	-3.4	/	/	-5.8	31.0*	1.8
CCOc1ccc(C(c2c(O)nc(SC)[nH]c2=O)c2c(O)nc(SC)[nH]c2=O)cc1	/	7.3	1.1	57.0	-15.8	-3.0
CCOC(=O)c1ccc(NC(=O)CN2C(=O)NC3(CCCCCC3)C2=O)cc1	-3.9	8.0	/	-6.6	-3.9	7.3
